# Compound activity deposited in PubChem by National Center for Advancing Translational Sciences (NCATS).
# An excerpt weighted towards active compounds, which were near 9% of everything screened.
# HP1b chromo inh – inhibitors of HP1-beta chromodomain binding to methylated histone tails. 390,000 compounds, 0.56% hits. AlphaScreen HP1-beta / biotin-H3K9me3 peptide binding. Potency, µM (series often up to 114 µM), for the others: at the top dose activity change, negative = inhibition, usual class: inhibitors; note: nearly all actives have a fitted effect of over 70% in size
#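 HP1-beta protein (50 nM final) preincubated 30 min at room temperature with biotinylated H3(1-18)K9me3 peptide (50 nM) in PBS pH 7.4, 0.01% Tween-20, then compound added for 30 min. AlphaScreen streptavidin donor/nickel chelate acceptor beads (10 ug/mL final), 30 min dark, luminescence read.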
# JMJD2A Tudor – JMJD2A Tudor domain (human) inhibition; O75164; AlphaScreen JMJD2A-Tudor / H3K4me3 peptide binding; Potency, µM (top dose mostly 114 µM), for inactives: at the top dose activity change, negative = inhibition, usual class: inhibitors; 390,000 compounds, 4.4% hits; note: % is set by controls: 0 for no effect and ±100 for the full control effect; nearly all actives have a fitted effect of over 50% in size
# BAZ2B block – BAZ2B (human) inhibition; 360,000 compounds, 4.4% hits; Potency, µM (highest dose often 114 µM), inactives show top-dose activity change, negative = inhibition, most hits filed as inhibitors; AlphaScreen BAZ2B-H3K14Ac peptide displacement; AID 504333; Q9UIF8; note: % is set by controls: 0 for no effect and ±100 for the full control effect; nearly all actives have a fitted effect of over 60% in size
#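 Complex of BAZ2B and biotin-H3K14Ac (50 nM apiece) forms over 30 min at RT, then faces library compounds up to 110 uM for another 30 min; AlphaScreen beads added, 20 min dark incubation, luminescence read.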
# PLK1 PBD inh – inhibitors of human PLK1 polo-box domain binding. 360,000 compounds, 2.8% hits. AID 720504. P53350. Potency, µM, without a hit: max response, negative = inhibition, usual class: inhibitors. Plk1 PBD binding of FITC phosphopeptide, fluorescence polarization; note: series mostly up to about 57 µM; % is set by controls: 0 for no effect and ±100 for the full control effect; nearly all actives have a fitted effect of over 65% in size
# Target sequence (P53350 whole entry, looked up, the tested form may be a part): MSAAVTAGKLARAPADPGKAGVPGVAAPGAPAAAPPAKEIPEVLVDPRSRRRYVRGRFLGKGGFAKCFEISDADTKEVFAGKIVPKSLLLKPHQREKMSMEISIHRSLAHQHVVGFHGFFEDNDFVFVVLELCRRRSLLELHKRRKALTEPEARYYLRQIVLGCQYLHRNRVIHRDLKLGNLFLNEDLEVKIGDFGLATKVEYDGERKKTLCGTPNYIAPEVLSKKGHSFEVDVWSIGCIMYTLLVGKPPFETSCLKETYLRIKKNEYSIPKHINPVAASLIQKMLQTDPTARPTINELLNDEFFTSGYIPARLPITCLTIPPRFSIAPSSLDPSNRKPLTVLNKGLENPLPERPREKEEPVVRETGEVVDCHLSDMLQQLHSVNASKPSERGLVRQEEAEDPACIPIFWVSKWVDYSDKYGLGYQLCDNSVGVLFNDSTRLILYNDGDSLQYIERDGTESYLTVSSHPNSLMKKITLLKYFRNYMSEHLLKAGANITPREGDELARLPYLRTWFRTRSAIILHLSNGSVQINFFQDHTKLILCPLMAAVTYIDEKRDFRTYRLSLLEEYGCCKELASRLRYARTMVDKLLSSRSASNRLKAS
# ALOX12 inh – ALOX12 (human) lipoxygenase inhibition. P18054. purified 12hLO, xylenol orange hydroperoxide absorbance. Potency, µM (series often up to 108 µM), for inactives: at the highest dose activity change, negative = inhibition, actives largely listed as inhibitors. 580,000 compounds, 1.1% hits. AID 1671190; note: % is set by controls: 0 for no effect and ±100 for the full control effect
#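 Purified human 12hLO (150 nM final) in 25 mM Hepes, 0.01% Triton X-100, pH 7.0 was preincubated 15 min at room temperature with compound. Then 40 uM arachidonic acid was added, 30 min. Hydroperoxide was read by Fe-XO absorbance ratio 573/405 nm.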
# G9a block – inhibitors of human histone lysine methyltransferase G9a. AID 504332. Q96KQ7. Potency, µM (titrated, usually from 102 µM), for the others: at the top dose activity, negative = inhibition, most hits filed as inhibitors. G9a H3K9 monomethylation, AlphaScreen, 2 h. 350,000 compounds, 8.8% hits; note: % is set by controls: 0 for no effect and ±100 for the full control effect; nearly all actives have a fitted effect of over 75% in size
#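 G9a (20 nM) was preincubated 15 min with compound, then reacted 2 h at room temperature with 500 nM biotin-H3K9 peptide and 20 µM SAM. Monomethyl-H3K9 detected by AlphaScreen using anti-H3K9me1 antibody.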
# Active calls of the source: *; ? = inconclusive; · = not tested or not shown; ! = repeats disagree; [ ] = dose if it differs, or a comment. Calls come from the whole dose curve; as a rule, active = well fitted curve in the direction sought with a large enough effect; inconclusive = small, poorly fitted or top-dose-only effect, or another doubt; inactive = no such curve, though single readings can be large; an effect the other way counts as inactive or inconclusive. Potency is the fitted concentration of half-maximal effect.
SMILES,HP1b chromo inh,JMJD2A Tudor,BAZ2B block,PLK1 PBD inh,ALOX12 inh,G9a block
O=C(CSc1ccc2ccccc2c1)NCCCN1CCCC1=O,47%,6%,-11%,-12%,?,?
CCOC(=O)c1c(C)[nH]c(C(=O)OCC(=O)c2ccccc2)c1C,14%,-23%,-27%,4%,-4%,9%[12.7 µM]
COc1ccc(/C(N)=N/OC(=O)c2cccc([N+](=O)[O-])c2)cc1,30%,1%,3%,-3%,21%,?
Cc1cccc(NC(=S)N/N=C2/CCCCc3ccccc32)c1,?,?,40µM*,-19%,32µM*,-10%[59 µM]
CCCN1CCC(NC(=O)c2csc3c2CCC(C)C3)CC1 (configuration not stated),·,·,·,·,-36%,·
COc1cc(C)ccc1OCc1cc(C(=O)NCc2ccncc2)no1,16%,-10%,-18%,-11%,490%,24%
CCOc1ccc(NC(=O)CN(C)C(=O)c2ccccc2Cc2ccccc2)cc1OCC,21%,-20%,-29%,9%,0%,6%[59 µM]
Cc1ccc(C(=O)OCC(=O)c2ccc(CC(=O)N3CCOCC3)s2)cc1C,19%,?,50µM*,-3%,1%,?
C/C=C/Cn1c(SCc2cccc(C)c2)nc2c1c(=O)[nH]c(=O)n2C,·,·,·,·,-10%,·
O=C(COc1ccccc1Cl)N1CCN(c2ccc([N+](=O)[O-])c(N3CCCCC3)c2)CC1,?,?,?,-4%,14%,-51%
COc1cc(C(=O)O/N=C2\C=CC(=O)C(C)=C2)cc(OC)c1OC,22%,-20%,-33%,21µM*,-10%,14µM*
COc1ccccc1NC(=O)CSC1=Nc2ccccc2C2=NC(CC(=O)NCc3ccc4c(c3)OCO4)C(=O)N12 (configuration not stated),7%,-31%,-16%,·,?,-3%[59 µM]
CC(CC#N)NCc1ccnc(N2CCCCC2)c1 (configuration not stated),·,·,·,·,-6%,·
CCCCn1c(NS(=O)(=O)c2ccccc2)c(S(=O)(=O)c2ccc(C)cc2)c2nc3ccccc3nc21,53%,23%,14%,27µM*,?,1%[59 µM]
O=C1CCN(Cc2ccc(Br)cc2)CCN1[C@H](CO)c1ccccc1,21%,-10%,-32%,1%,-3%,13%
COc1cccc(CN2CC(C(=O)N(C)Cc3nc4ccc(F)cc4[nH]3)CCC2=O)c1 (configuration not stated),35%,9%,-3%,3%,-6%,·
N/C(=N\OC(=O)C(c1ccccc1)c1ccccc1)c1ccncc1,46%,-13%,15%,-13%,16%,·
CCS(=O)(=O)N1Cc2ccccc2CC1C(=O)Nc1ccc(F)c(F)c1 (configuration not stated),40%,-1%,4%,0%,-8%,?
COc1ccccc1C(=O)Nc1ncc2c(n1)CC(c1ccco1)CC2=O (configuration not stated),8%,-30%,50µM*,-4%,?,50µM*
CCOc1cc(/C=C2\C(=O)NN(c3ccccc3)C2=O)cc([N+](=O)[O-])c1O,40µM*,50µM*,?,17µM*,?,32µM*
Cc1ccc(F)cc1NC(=O)c1cc(-c2ccc[nH]2)n[nH]1,·,·,·,·,16µM*,·
Cc1ccc(NC(=O)CCC(=O)NNC(=O)CCc2ccccc2)c(C)c1,22%,-17%,-8%,-7%,2%,-11%
CCOC(=O)c1c(CNCCN(CC)CC)n(C)c2cc(Br)c(OC)cc12,-5%,-31%,?,-12%,?,79µM*
S=c1[nH]nc(-c2ccc(Cl)cc2)n1-c1cccnc1,42%,8.9µM*,-16%,-6%,?,10µM*
CCN(CC)c1ccc(NC(=O)CN(C)Cc2cccs2)cc1,45µM*,40µM*,32µM*,-10%,1%,8.9µM*
SMILES,HP1b chromo inh,JMJD2A Tudor,BAZ2B block,PLK1 PBD inh,ALOX12 inh,G9a block
CC(C)(C)c1nc2ccc(NS(=O)(=O)c3ccc(F)c(F)c3F)cc2[nH]1,48%,-10%,-11%,-6%,?,32µM*
CC(=O)Nc1ccc(Oc2ccc([N+](=O)[O-])cc2Cl)cc1,?,?,-34%,?,-17%,-50%
CCOC(=O)C1CCCN(C(=O)c2ccc(CS(=O)(=O)c3ccc(C)cc3)o2)C1 (configuration not stated),20%,?,?,-27%,·,50µM*
CN(C(=O)c1cc2ccccc2oc1=O)C1(C)CCS(=O)(=O)C1 (configuration not stated),28%,-14%,-14%,7%,13%,-17%
CS(=O)(=O)NN1C(=O)c2ccccc2NC1c1ccccc1O (configuration not stated),85%,10%,18%,-8%,0%,-3%
O=c1[nH][nH]cc1C=Nc1cc(Cl)ccc1O,33%,79µM*,14µM*,-3%,-13%,?
CCOC(=O)N1CCN(Cc2nc3cc(NC(C)=O)ccc3n2C(C)C)CC1,34%,50µM*,?,·,-17%,-48%[59 µM]
CCOc1ccc(NC(=O)c2c(NCc3cc(OC)c(OC)cc3OC)sc3c2CCCC3)cc1,?,25µM*,25µM*,·,?,13µM*
Cc1ccccc1NC(=O)c1ccc(CNS(=O)(=O)c2ccc3c(c2)C(C)(C)C(=O)N3C)cc1,15%,-11%,-17%,·,-25%,7%[59 µM]
O=S(=O)(NCCCN1CCOCC1)c1ccc(Cl)s1,4%,-21%[11.4 µM],-34%,8.4µM*,-3%,19%[59 µM]
CN(Cc1ccc(Cl)cc1Cl)C(=O)CN1C(=O)NC2(CCCC2)C1=O,39%,-2%,-2%,-5%,-9%,35µM*
O=C1/C(=C\c2ccc3c(c2)OCO3)CCC/C1=C/c1ccc2c(c1)OCO2,-22%,?,25µM*,-1%,318%,14µM*
COc1cc(OC)cc(C(=O)NCc2n[nH]c(=S)n2-c2ccccc2)c1,18%,7.9µM*,10%,-7%,?,7%[0.0925 µM]
CC(C)C(C)NC(=O)CSc1nc2scc(-c3ccco3)c2c(=O)n1-c1ccccc1 (configuration not stated),21%,-25%,-7%,-10%,-5%,10%[12.7 µM]
O=C(NNS(=O)(=O)c1ccc(F)cc1)c1ccc([N+](=O)[O-])cc1,11%,-12%,-13%,1%,·,35%[0.501 µM]
O=C(CSc1nc(Cl)nc2nc[nH]c12)Nc1ccc(Cl)cc1,·,·,·,·,28%,·
CCCCN1CCC(n2c(=O)[nH]c3ccccc32)CC1,·,·,·,·,·,9.5µM*
